Compounds without any hit were thinned out: in the full panel of roughly 83,000, 20% have a hit.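 Assay: single dose, 48 h. Readout: percent growth (0 = no net growth; negative = cell death). Active: <10.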 Active and inactive are the calls of the source.

The experiment concerns MDA-MB-468 breast. Put plainly: NCI-60 one-dose screen, 48 h (100 = growth as untreated, 0 = no growth, -100 = all killed). As to conditions: 10 µM unless noted.
Take `O=c1[nH]c2ccc(Br)cc2c2c1C(c1ccc(Cl)cc1)c1c(ncn3nc(-c4ccco4)nc13)O2` (stereo not given): the growth is 85.9% (inactive).

Take `Cc1cc(NN=C(c2ccc(O)cc2)c2ccc(O)cc2)c([N+](=O)[O-])cc1[N+](=O)[O-]`: the growth was 92.8% (inactive).

Take `Nc1nc(N)c2c(n1)NC(c1ccc(F)cc1)CC(c1ccc(Nc3nc(NCCO)nc(Nc4ccc(Cl)cc4)n3)cc1)=N2` (stereo not given): the growth was -68.5% (active).

As for `COC1OC(COC(C)=O)C(OC(C)=O)C(OC(C)=O)C1OC(C)=O` (stereo not given), the growth is 108% (inactive).

Turning to `C=C1C(=O)O[C@H]2[C@H]1CC/C(COC(=O)/C=C/C(=O)NCc1ccc(Cn3c(=O)sn(-c4ccccc4)c3=O)cc1)=C\CC[C@@]1(C)O[C@@H]21`, the growth was -43.4% (active).

Regarding `COc1cc2nc(Sc3sc(N)nc3C)n(-c3ccc(Oc4ccccc4)cc3)c(=O)c2cc1OC`, the growth was 80.2% (inactive).

In the case of `N#CC1C(C#N)C2c3ccccc3C=CN2C1C(=O)c1ccc(Br)cc1` (stereo not given), the growth was 99.6% (inactive).

Turning to `C=CCO[C@H]1CO[C@H]2[C@@H]1OC[C@@H]2Oc1ccc(Nc2ccnc(Nc3ccc(O[C@H]4CO[C@H]5[C@@H]4OC[C@@H]5OCC=C)c(Cl)c3)n2)cc1Cl`, the growth is -84.5% (active).

Turning to `N#CCCN(CCO)c1ccccc1`, the growth was 97.3% (inactive).

Regarding `O=c1/c(=C\c2ccc(-c3ccccc3)o2)sc2nc(-c3ccccc3)nn12`, the growth is 124% (inactive).

As to `CCCCN(CCCC)CCCNc1c2c(nc3ccc(Cl)cc13)CCCC2`, the growth was 114% (inactive).

As to `O=C1Nc2ccccc2/C1=C/C(=O)c1ccc(N2CCOCC2)cc1`, the growth was 85% (inactive).

For `CCN(CC)CCN1C(=O)c2c(c(C)c3c(oc4cc(O)ccc43)c2C)C1=O`, the growth is 96.3% (inactive).

For `CCCCCCNC(=O)Oc1ccc(/C(=C(\C)c2ccccc2)c2ccc(OCCCN(C)C)cc2)cc1`, the growth was 95% (inactive).

For the compound `Cn1ccnc1C(=O)/C=C/c1ccc(NC(=O)Nc2ccc(Cl)cc2)cc1`, the growth is 43.9% (inactive).

With `COc1cccc(-c2nn(-c3ccccc3)cc2-c2ccnc(NCCNC(=O)Nc3cccc(C(F)(F)F)c3)c2)c1`, the growth was 15.5% (inactive).

Turning to `COc1cnc2c(c1)C(=O)c1c-2n(CCCN2CCCC2)c(=O)c2cc(Cl)ccc12`, the growth was 50.4% (inactive).

With `COc1ccc(C(=O)/C=C/c2ccccc2)cc1S(N)(=O)=O`, the growth is 66.1% (inactive).

For the compound `C=C1C(=O)O[C@H]2[C@H]1CC/C(COC(=O)CSCCSCC(=O)OC/C1=C/CC[C@@]3(C)O[C@H]3[C@H]3OC(=O)C(=C)[C@@H]3CC1)=C\CC[C@@]1(C)O[C@@H]21`, the growth was -44.7% (active).

For `Nc1nc2c(ncn2[C@@H]2O[C@H](CS)[C@@H](O)[C@H]2O)c(=O)[nH]1`, the growth is 97.8% (inactive).

As to `Cc1ccc(-c2cnc3sc4ccc(Cl)cc4n23)cc1`, the growth was 103% (inactive).

For the compound `O=C1NC(=S)S/C1=C\c1cc(Br)ccc1O`, the growth is 112% (inactive).

With `Oc1c(CN2CCN(c3ccccc3F)CC2)cc(Br)c2cccnc12`, the growth is -43% (active).

With `COc1ccc(-c2nc(SCCC(C)C)nc(N/N=C\c3ccccc3O)c2C#N)cc1`, the growth is 88.6% (inactive).

In the case of `NC(=O)c1cc(Cl)ccc1NC(=O)/C=C/c1ccccc1`, the growth is 30.7% (inactive).

With `COc1cc(-c2nn3c(/C=C4/C(=O)Nc5ccccc54)c(-c4ccc(C)cc4)nc3s2)cc(OC)c1OC`, the growth is 41% (inactive).

`COc1ccc(Cc2nc3cc(OC)c(OC)cc3c(=O)[nH]2)cc1`: the growth is 56% (inactive).

`S=c1[nH]nc2ccccn12`: the growth is 98.2% (inactive).

Regarding `O=C1OCC2=C1C(c1cccc(Cl)c1)c1cc3c(cc1N2CCO)OCCO3` (stereo not given), the growth was 9.02% (active).

On to `COc1cc(/C=C/C(=O)c2cccs2)ccc1OCc1ccc(Cl)nc1`, for which the growth is 57.6% (inactive).

As to `CCOC(=O)c1c(C)oc2ncnc(N3CCN(C(=O)COc4ccc(SC)cc4)CC3)c12`, the growth is 81.9% (inactive).

`Cc1ccc(S(=O)(=O)c2nc(-c3ccc(F)cc3)oc2S(C)(=O)=O)cc1`: the growth was 57.7% (inactive).

For `CCCCN(CCCC)CCCOC(=O)c1ccc(N)cc1`, the growth was 47.5% (inactive).

For `Nc1ccc(C2=NN(C(=O)c3cc(-c4ccc(Cl)cc4)nc4ccccc34)C(c3ccc(Cl)cc3)C2)cc1` (stereo not given), the growth was 7.85% (active).

Regarding `CNS(=O)(=O)c1cccc(-c2ccc3c4c(n(C)c(=O)c3c2)-c2ccccc2C4=O)c1`, the growth was 83.4% (inactive).

Regarding `O=C1CCC(N2C(=O)c3ccc(NS(=O)(=O)c4ccccc4OC(F)(F)F)cc3C2=O)C(=O)N1` (stereo not given), the growth was 10.1% (inactive).

Consider `Cc1[nH]c(C(=O)Nc2ccc(C(N)=O)cc2N2CCOC(C)C2)c(Cl)c1Cl` (stereo not given), for which the growth was 102% (inactive).

Consider `NNc1ccc(Cl)cc1Cl`, for which the growth was 91.5% (inactive).

Regarding `Cc1ccc(N=Nc2c(N)nc(N)[nH]c2=O)cc1C`, the growth is 84.5% (inactive).

On to `NC1CCC(Nc2nc(NCc3ccc(-c4ccco4)nc3)c3ncn(C4CCCC4)c3n2)CC1` (stereo not given), for which the growth was -54.3% (active).

The record behind these values is PubChem BioAssay (NCI).
